# Results published in PubChem BioAssay AID1788 (Vanderbilt High Throughput Screening Facility, 2009).
# Unmarked numbers belong to inactive results. The rule behind the calls is not given here.
# Test system: Calcium channel L-type (rat)
# Test: PubChem AID 1788
# Conditions: MDS Pharma lead profiling panel, radioligand binding, benzothiazepine site, at 10 µM, stronger effect = higher value
smiles,measurement,value
CCOC(=O)N1CCC(NCCNC(=O)c2ccccc2C)CC1,inhibition,-4%
